Source: PubChem BioAssay (Tox21)
Records with an inconclusive call do not appear. Entries that show only a call come without a potency. The source made the active and inactive calls. The call rests on the fitted dose curve.

Test: cAMP Responsive Elements (CRE) small molecule agonists, cell-based qHTS assay (AID 1963590)
Conditions: CRE-bla HEK293T, beta-lactamase FRET ratio, 3 h; series mostly up to 92.4 µM
From the text: U.S. Tox21 Program National Center for Advancing Translational Sciences [NCATS] Division of Preclinical Innovation [DPI] U.S. Environmental Protection Agency [EPA] National Institutes of Environmental Health Sciences [NIEHS] National Toxicology Program [NTP] U.S. Food and Drug Administration [FDA] Tox21 Assay Overview: CREB (cyclic-AMP Responsive Element Binding Protein) is a cellular transcription factor. It binds to certain DNA sequences called cAMP Responsive Elements (CRE) and regulates the transcription of the genes. […] This cell line can be used to find agonists/antagonists of the cyclic AMP signaling pathway. The activation of the report gene under culture conditions can be detected by fluorescence intensity. This cell line has been used to screen the Tox21 10K compound library to identify agonists that induce oxidative stress.
Tox21 Assay Protocol Summary: CRE-bla Hek 293T cells were suspended in assay medium (DMEM containing 10% dialyzed FBS, 0.1 mM NEAA, 1 mM sodium pyruvate and 25 mM HEPES) and dispensed at 2,000 cells/5 uL /well into 1536-well black wall/clear bottom plates using a Multidrop Combi (ThermoFisher Scientific, Waltham, MA) dispenser. After the assay plates were incubated at 37 C/5% CO2 for 18 hrs, 23 nL of compounds dissolved in DMSO, positive controls or DMSO only was transferred to the assay plate by a pintool workstation (Kalypsys, San Diego, CA). After the plates were incubated at 37 C/5% CO2 for 3 hrs, 1 uL of LiveBLAzer B/G FRET substrate (Invitrogen, Carlsbad, CA) was added to each well using Bioraptr Flying Reagent Dispenser (FRD, Aurora Discovery, San Diego, CA). The plates were incubated at room temperature for 2 h.

Row | SMILES | Potency
1 | COCCOCCOCCO | inactive
2 | CCCCCCCCCCCCCCCC(=O)O | inactive
3 | OC[C@H]1O[C@@H](Oc2ccc(O)cc2)[C@H](O)[C@@H](O)[C@@H]1O | inactive
4 | CC1(C)S[C@@H]2[C@H](NC(=O)COc3ccccc3)C(=O)N2[C@H]1C(=O)O | inactive
5 | CCC(C)OC(=O)c1ccc(O)cc1 (stereo not given) | inactive
6 | CC(C)=CCC/C(C)=C/C=O | inactive
7 | Cc1c(N(C)C)c(=O)n(-c2ccccc2)n1C | inactive
8 | CC(C)(C#N)c1cc(Cn2cncn2)cc(C(C)(C)C#N)c1 | inactive
9 | CCCCNS(=O)(=O)c1ccccc1 | inactive
10 | Cc1ccnc2c1NC(=O)c1cccnc1N2C1CC1 | inactive
11 | O=C(O)c1cccc(C(=O)O)c1 | inactive
12 | Clc1ccccn1 | inactive
13 | Cc1cc(=O)n(-c2ccccc2)n1C | inactive
14 | O=[N+]([O-])C(CO)(CO)CO | inactive
15 | CC(=O)Nc1nnc(S(N)(=O)=O)s1 | inactive
16 | Cc1c(OCC(F)(F)F)ccnc1CS(=O)c1nc2ccccc2[nH]1 (stereo not given) | inactive
17 | N#Cc1ccccc1 | inactive
18 | c1ccc2ccccc2c1 | inactive
19 | CCCCCCc1ccc(O)cc1O | inactive
20 | O=C1C(c2[nH]c3ccccc3c2O)=Nc2ccccc21 | inactive

Row | SMILES | Potency
21 | C1COCCN1 | inactive
22 | CC(=O)[C@H]1CC[C@H]2[C@@H]3CC=C4C[C@@H](O)CC[C@]4(C)[C@H]3CC[C@]12C | inactive
23 | Nc1ccc2c(O)cc(S(=O)(=O)O)cc2c1 | inactive
24 | C#CCN(C)Cc1ccccc1 | inactive
25 | Cc1ncc[nH]1 | inactive
26 | OCCOCCOCCOCCO | inactive
27 | O=C1CCCCCN1 | inactive
28 | O=Cc1ccc(CO)o1 | inactive
29 | O=S1(=O)CCCO1 | inactive
30 | CC(C)CC(=O)CC(C)CC(C)C (stereo not given) | inactive
31 | CNC(=S)N(C)C | inactive
32 | CCCCCCC=O | inactive
33 | COc1ccc(C(=O)c2ccccc2O)c(O)c1 | inactive
34 | CCCOCC(C)O (stereo not given) | inactive
35 | O=C(Cl)c1c(Cl)c(Cl)c(C(=O)Cl)c(Cl)c1Cl | inactive
36 | CCCCCCOCCO | inactive
37 | Brc1ccc(Br)c(Br)c1 | inactive
38 | CN(C)c1nc(N(C)C)nc(N(C)C)n1 | inactive
39 | CCCCC(C=O)CC (stereo not given) | inactive
40 | S=c1nc[nH]c2nc[nH]c12 | inactive
